According to PubChem BioAssay (NCATS):
Inconclusive results are not listed. Entries that show only a call come without a potency. A number with no mark means an inactive call. Calls of active or inactive are those of the source. Calls come from the whole dose curve; as a rule, active = well fitted inhibition curve with a large enough effect; inconclusive = small, poorly fitted or top-dose-only effect; inactive = flat fitted curve, though single readings scatter.

Columns and labels:
[1] = qHTS profiling for inhibitors of Plasmodium falciparum proliferation (AID 504749); for all read-outs here: nearly all actives have a fitted effect of over 60% in size; conditions: P. falciparum in erythrocytes, SYBR Green DNA, 72 h; for activity, negative = inhibition: at 28.7 µM (top of the series)
How it was run: (§1)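 SYBR Green fluorescence (ex 485 nm, em 535 nm) reports parasite DNA after 72 h compound exposure of infected red cells at 0.3% parasitemia, 2.5% hematocrit; signal normalized to 0.29 uM artemisinin and vehicle wells.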

3D7 = experiment: as above; conditions: P. falciparum in erythrocytes, SYBR Green DNA, 72 h; series mostly up to 28.7 µM
How it was run: as §1

7G8 = experiment: as above; conditions: P. falciparum in erythrocytes, SYBR Green DNA, 72 h; series mostly up to 28.7 µM
How it was run: as §1

AA1029 = experiment: as above; conditions: P. falciparum in erythrocytes, SYBR Green DNA, 72 h; series mostly up to 28.7 µM
How it was run: as §1

AS120 = experiment: as above; conditions: P. falciparum in erythrocytes, SYBR Green DNA, 72 h; series mostly up to 28.7 µM
How it was run: as §1

ATS189 = experiment: as above; conditions: P. falciparum in erythrocytes, SYBR Green DNA, 72 h; series mostly up to 28.7 µM
How it was run: as §1

ATS95 = experiment: as above; conditions: P. falciparum in erythrocytes, SYBR Green DNA, 72 h; series mostly up to 28.7 µM
How it was run: as §1

C2A = experiment: as above; conditions: P. falciparum in erythrocytes, SYBR Green DNA, 72 h; series mostly up to 28.7 µM
How it was run: as §1

CP185 = experiment: as above; conditions: P. falciparum in erythrocytes, SYBR Green DNA, 72 h; series mostly up to 28.7 µM
How it was run: as §1

CP191 = experiment: as above; conditions: P. falciparum in erythrocytes, SYBR Green DNA, 72 h; series mostly up to 28.7 µM
How it was run: as §1

CP192 = experiment: as above; conditions: P. falciparum in erythrocytes, SYBR Green DNA, 72 h; series mostly up to 28.7 µM
How it was run: as §1

CP194 = experiment: as above; conditions: P. falciparum in erythrocytes, SYBR Green DNA, 72 h; series mostly up to 28.7 µM
How it was run: as §1

CP201 = experiment: as above; conditions: P. falciparum in erythrocytes, SYBR Green DNA, 72 h; series mostly up to 28.7 µM
How it was run: as §1

CP203 = experiment: as above; conditions: P. falciparum in erythrocytes, SYBR Green DNA, 72 h; series mostly up to 28.7 µM
How it was run: as §1

CP211 = experiment: as above; conditions: P. falciparum in erythrocytes, SYBR Green DNA, 72 h; series mostly up to 28.7 µM
How it was run: as §1

CP215 = experiment: as above; conditions: P. falciparum in erythrocytes, SYBR Green DNA, 72 h; series mostly up to 28.7 µM
How it was run: as §1

CP217 = experiment: as above; conditions: P. falciparum in erythrocytes, SYBR Green DNA, 72 h; series mostly up to 28.7 µM
How it was run: as §1
Potency is the fitted concentration of half-maximal effect.

Row | Structure (SMILES) | activity, negative = inhibition ([1]; parasite line A) | activity, negative = inhibition ([1]; parasite line B) | Potency (3D7) | Potency (7G8) | Potency (AA1029) | Potency (AS120) | Potency (ATS189) | Potency (ATS95) | Potency (C2A) | Potency (CP185) | Potency (CP191) | Potency (CP192) | Potency (CP194) | Potency (CP201) | Potency (CP203) | Potency (CP211) | Potency (CP215) | Potency (CP217) | Potency ([1]; parasite line A) | Potency ([1]; parasite line B)
1 | Cc1ccc(S(=O)(=O)NC(=O)NC2CCCC2)cc1 | 11.1% | 9.92% | inactive | inactive | inactive | inactive | inactive | inactive | inactive | inactive | inactive | inactive | inactive | inactive | inactive | inactive | inactive | inactive |  | 
2 | CC(=O)Nc1ncc([N+](=O)[O-])s1 | 11.2% | 9.19% | inactive | inactive | inactive | inactive | inactive | inactive | inactive | inactive | inactive | inactive | inactive | inactive | inactive | inactive | inactive | inactive |  | 
3 | OC[C@H]1O[C@@H]2O[C@H]3[C@H](O)[C@@H](O)[C@@H](O[C@H]4[C@H](O)[C@@H](O)[C@@H](O[C@H]5[C@H](O)[C@@H](O)[C@@H](O[C@H]6[C@H](O)[C@@H](O)[C@@H](O[C@H]7[C@H](O)[C@@H](O)[C@@H](O[C@H]8[C@H](O)[C@@H](O)[C@@H](O[C@H]1[C@H](O)[C@H]2O)O[C@@H]8CO)O[C@@H]7CO)O[C@@H]6CO)O[C@@H]5CO)O[C@@H]4CO)O[C@@H]3CO | 8.7% | 8.53% | inactive | inactive | inactive | inactive | inactive | inactive | inactive | inactive | inactive | inactive | inactive | inactive | inactive | inactive | inactive | inactive |  | 
4 | Cc1cccc(C)c1NC(=O)CN1CCCCCC1 | 14.8% | 4.72% | inactive | inactive | inactive | inactive | inactive | inactive | inactive | inactive | inactive | inactive | inactive | inactive | inactive | inactive | inactive | inactive |  | 
5 | O=C(NCCc1c[nH]c2ccccc12)c1cccnc1 | 0.138% | 13.6% | inactive | inactive | inactive | inactive | inactive | inactive | inactive | inactive | inactive | inactive | inactive | inactive | inactive | inactive | inactive | inactive |  | 
6 | CC(=O)OC[C@H]1O[C@@H](n2ncc(=O)[nH]c2=O)[C@H](OC(C)=O)[C@@H]1OC(C)=O | 3.78% | 0.953% | inactive | inactive | inactive | inactive | inactive | inactive | inactive | inactive | inactive | inactive | inactive | inactive | inactive | inactive | inactive | inactive |  | 
7 | O=C(c1ccc(F)cc1)C1CCN(CCn2c(=S)[nH]c3ccccc3c2=O)CC1 |  |  | 11.2 µM (active) | 2.24 µM (active) | 4.47 µM (active) | 2.82 µM (active) | 6.31 µM (active) | 5.01 µM (active) | 10 µM (active) | 7.94 µM (active) | 11.2 µM (active) | 6.75 µM (active) | 7.57 µM (active) | 7.57 µM (active) | 6.01 µM (active) | 6.01 µM (active) | 5.36 µM (active) | 5.01 µM (active) | 5.01 µM (active) | 10 µM (active)
8 | c1ccc(-c2nc[nH]c2-c2ccccc2)cc1 | 7.29% | -4.58% | inactive | inactive | inactive | inactive | inactive | inactive | inactive | inactive | inactive | inactive | inactive | inactive | inactive | inactive | inactive | inactive |  | 
9 | N#CCC(=O)NN | 10.6% | 7.8% | inactive | inactive | inactive | inactive | inactive | inactive | inactive | inactive | inactive | inactive | inactive | inactive | inactive | inactive |  | inactive |  | 
10 | CCOc1ccc(NC(C)=O)cc1 | -9.23% | 8.77% | inactive | inactive | inactive | inactive | inactive | inactive | inactive | inactive | inactive | inactive | inactive | inactive | inactive | inactive |  | inactive |  | 
11 | O=S(=O)(O)c1ccc(O)cc1 | 4.42% | -3.84% | inactive | inactive | inactive | inactive | inactive | inactive | inactive | inactive | inactive | inactive | inactive | inactive | inactive | inactive | inactive | inactive |  | 
12 | CCCCCCCCCCCCCC(=O)OC(C)C | 2.55% | 10.9% | inactive | inactive | inactive | inactive | inactive | inactive | inactive | inactive | inactive | inactive | inactive | inactive | inactive | inactive | inactive | inactive |  | 
13 | Cc1cc(C)cc(OCC2CNC(=O)O2)c1 (configuration not stated) | -4.76% | 4.34% | inactive | inactive | inactive | inactive | inactive | inactive | inactive | inactive | inactive | inactive | inactive | inactive | inactive | inactive | inactive | inactive |  | 
